Source: PubChem BioAssay (NCI)
This is part of a sample that, as a whole, favours compounds with a hit. Of some 83,000 tested, about 20% had one in any assay.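 Step 1: grow cells in 96-well plates. Step 2: add test compound at a single concentration. Step 3: incubate 48 h. Step 4: record percent growth.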 Active and inactive are the calls of the source. The calls were made as follows: active = growth percent below 10; inactive = the rest.

Experiments:
Test in all cases: NCI-60 one-dose screen, 48 h (100 = growth as untreated, 0 = no growth, -100 = all killed)
SK-MEL-2 melanoma = settings: 10 µM unless noted
EKVX NSCLC = settings: 10 µM unless noted
SN12C renal = settings: 10 µM unless noted
UO-31 renal = settings: 10 µM unless noted
TK-10 renal = settings: 10 µM unless noted
ACHN renal = settings: 10 µM unless noted
CAKI-1 renal = settings: 10 µM unless noted
A498 renal = settings: 10 µM unless noted
CCRF-CEM leukemia = settings: 10 µM unless noted
MOLT-4 leukemia = settings: 10 µM unless noted
SR leukemia = settings: 10 µM unless noted
RPMI-8226 leukemia = settings: 10 µM unless noted
OVCAR-8 ovarian = settings: 10 µM unless noted
OVCAR-5 ovarian = settings: 10 µM unless noted
OVCAR-4 ovarian = settings: 10 µM unless noted
SK-OV-3 ovarian = settings: 10 µM unless noted
IGROV1 ovarian = settings: 10 µM unless noted
OVCAR-3 ovarian = settings: 10 µM unless noted
HS 578T breast = settings: 10 µM
NCI/ADR-RES ovarian = settings: 10 µM unless noted

Measured: growth

COc1cc(Cn2c(-c3ccccc3)cc3c2-c2oncc2CC3)cc(OC)c1OC
active: UO-31 renal 4.35% | CAKI-1 renal 0% | A498 renal 2.81% | SR leukemia 8.51% | OVCAR-3 ovarian -44.3% | HS 578T breast -1.69% | NCI/ADR-RES ovarian 4.65%
inactive: SK-MEL-2 melanoma 31.4% | EKVX NSCLC 38.3% | SN12C renal 49.3% | TK-10 renal 47.1% | ACHN renal 48.2% | CCRF-CEM leukemia 16.9% | MOLT-4 leukemia 14.1% | RPMI-8226 leukemia 40.5% | OVCAR-8 ovarian 34.2% | OVCAR-5 ovarian 69.1% | OVCAR-4 ovarian 54.8% | SK-OV-3 ovarian 13% | IGROV1 ovarian 18.4%

C#CC[C@@H]1C[C@]2(C)[C@H]3CC[C@@H]4[C@H]5C(C(=C)C)CC[C@]5(C(=O)NCCCN5CCN(CCCN)CC5)CC[C@@]4(C)[C@]3(C)CC[C@H]2C(C)(C)[C@H]1OC(C)=O (stereo not given in full)
inactive: EKVX NSCLC 51.9% | A498 renal 98.6% | SK-OV-3 ovarian 108% | HS 578T breast 14.8% | NCI/ADR-RES ovarian 38.8%
active: SK-MEL-2 melanoma -18.1% | SN12C renal -84.4% | UO-31 renal -95.3% | TK-10 renal -91.5% | ACHN renal -97.8% | CAKI-1 renal -96.1% | CCRF-CEM leukemia -29.6% | MOLT-4 leukemia -28.3% | SR leukemia -13.6% | RPMI-8226 leukemia -48.5% | OVCAR-8 ovarian -6.54% | OVCAR-5 ovarian -61.3% | OVCAR-4 ovarian -42.3% | IGROV1 ovarian -46.7% | OVCAR-3 ovarian -83%

COc1cc(CN2CCO[C@H](COc3cccc(F)c3)C2)ccc1Cl
active: OVCAR-4 ovarian 9.51%
inactive: SK-MEL-2 melanoma 31% | EKVX NSCLC 46.3% | SN12C renal 29.3% | UO-31 renal 45.6% | TK-10 renal 46.9% | ACHN renal 53.9% | CAKI-1 renal 41.3% | A498 renal 30.6% | CCRF-CEM leukemia 42.8% | MOLT-4 leukemia 52.8% | SR leukemia 50.8% | RPMI-8226 leukemia 30.4% | OVCAR-8 ovarian 22.2% | OVCAR-5 ovarian 47.8% | SK-OV-3 ovarian 34.5% | IGROV1 ovarian 67.3% | OVCAR-3 ovarian 49.4% | HS 578T breast 51.7% | NCI/ADR-RES ovarian 26%

CN1CCN(Cc2ccc(NC(=O)c3cccc(C#Cc4cnc(N)c5ncccc45)c3F)cc2C(F)(F)F)CC1
inactive: EKVX NSCLC 66.8% | SN12C renal 44.5% | TK-10 renal 56.2% | CAKI-1 renal 33.6% | OVCAR-4 ovarian 49.6% | SK-OV-3 ovarian 22.3% | IGROV1 ovarian 24.5% | OVCAR-3 ovarian 73.2% | HS 578T breast 18% | NCI/ADR-RES ovarian 61.3%
active: SK-MEL-2 melanoma -1.16% | UO-31 renal -96.6% | ACHN renal -77.2% | A498 renal -15.1% | CCRF-CEM leukemia 7.7% | MOLT-4 leukemia 1.77% | SR leukemia -3.15% | RPMI-8226 leukemia -9.88% | OVCAR-8 ovarian -49.3% | OVCAR-5 ovarian -5.62%

O=C(Nc1ccccc1Cl)Oc1ccc2ccccc2c1
inactive: SK-MEL-2 melanoma 97.3% | EKVX NSCLC 98.9% | SN12C renal 99.3% | UO-31 renal 68.7% | TK-10 renal 130% | ACHN renal 98.3% | CAKI-1 renal 97.8% | A498 renal 100% | CCRF-CEM leukemia 114% | MOLT-4 leukemia 78.2% | SR leukemia 71.1% | RPMI-8226 leukemia 97.8% | OVCAR-8 ovarian 84.1% | OVCAR-5 ovarian 89% | OVCAR-4 ovarian 101% | SK-OV-3 ovarian 93.5% | IGROV1 ovarian 77.9% | OVCAR-3 ovarian 96.6% | HS 578T breast 115% | NCI/ADR-RES ovarian 101%

CNCc1cccc2c1OCCOCCOCCC(C)S(=O)(=O)c1ccc(cc1)-c1cnc(N)c(n1)C(=O)N2 (stereo not given)
active: A498 renal 6.01% | CCRF-CEM leukemia 2.12% | SR leukemia -19.2% | OVCAR-8 ovarian 2.48% | HS 578T breast 0.126%
inactive: SK-MEL-2 melanoma 75.2% | EKVX NSCLC 52.3% | SN12C renal 45.9% | UO-31 renal 44.4% | TK-10 renal 66.8% | ACHN renal 18.9% | CAKI-1 renal 18.6% | MOLT-4 leukemia 16.4% | RPMI-8226 leukemia 54.8% | OVCAR-5 ovarian 115% | OVCAR-4 ovarian 75.5% | SK-OV-3 ovarian 23.2% | IGROV1 ovarian 28.2% | OVCAR-3 ovarian 25.7% | NCI/ADR-RES ovarian 91.6%

C#CC[C@@H]1C[C@]2(C)[C@H]3CC=C4[C@H]5CC(C)(C)CC[C@]5(C(=O)NCCCCN)CC[C@@]4(C)[C@]3(C)CC[C@H]2C(C)(C)[C@H]1OC(C)=O
inactive: SK-MEL-2 melanoma 98.9% | EKVX NSCLC 81.1% | A498 renal 104% | CCRF-CEM leukemia 17.9% | MOLT-4 leukemia 12.2% | OVCAR-5 ovarian 21.7% | OVCAR-4 ovarian 50.1% | SK-OV-3 ovarian 116% | IGROV1 ovarian 32.8% | OVCAR-3 ovarian 49.3% | HS 578T breast 94.3% | NCI/ADR-RES ovarian 81.7%
active: SN12C renal -51.2% | UO-31 renal -44.3% | TK-10 renal -27.5% | ACHN renal -91.6% | CAKI-1 renal -70% | SR leukemia 0.939% | RPMI-8226 leukemia -10.2% | OVCAR-8 ovarian 3.77%

O=C1Nc2ccccc2/C1=C/c1c[nH]c2ccccc12
inactive: SK-MEL-2 melanoma 99.8% | EKVX NSCLC 15.7% | SN12C renal 64.5% | UO-31 renal 29.3% | TK-10 renal 110% | ACHN renal 66.7% | CAKI-1 renal 42.8% | A498 renal 91.6% | CCRF-CEM leukemia 58.9% | MOLT-4 leukemia 65.6% | SR leukemia 77.5% | RPMI-8226 leukemia 77.1% | OVCAR-8 ovarian 84.9% | OVCAR-5 ovarian 105% | OVCAR-4 ovarian 71.7% | SK-OV-3 ovarian 95.7% | OVCAR-3 ovarian 93.5% | HS 578T breast 67.6% | NCI/ADR-RES ovarian 89.6%
active: IGROV1 ovarian 2.73%

CCNC(=S)N(Cc1ccccc1)Cc1ccccc1
inactive: SK-MEL-2 melanoma 98.6% | EKVX NSCLC 93.1% | SN12C renal 103% | UO-31 renal 74.6% | TK-10 renal 106% | ACHN renal 96.3% | CAKI-1 renal 93.5% | A498 renal 116% | CCRF-CEM leukemia 132% | MOLT-4 leukemia 82.4% | SR leukemia 72% | RPMI-8226 leukemia 110% | OVCAR-8 ovarian 103% | OVCAR-5 ovarian 91% | OVCAR-4 ovarian 124% | SK-OV-3 ovarian 105% | IGROV1 ovarian 113% | OVCAR-3 ovarian 123% | HS 578T breast 136% | NCI/ADR-RES ovarian 106%

O=S(=O)(NCC[C@@H]1C[C@H]1c1ccc2ccccc2c1)c1ccc(C(F)(F)F)cc1
inactive: SK-MEL-2 melanoma 104% | EKVX NSCLC 91.1% | SN12C renal 92.9% | UO-31 renal 81.7% | TK-10 renal 100% | ACHN renal 99.2% | CAKI-1 renal 79.4% | A498 renal 94.2% | CCRF-CEM leukemia 85% | MOLT-4 leukemia 84.3% | SR leukemia 92.7% | RPMI-8226 leukemia 76% | OVCAR-8 ovarian 97.4% | OVCAR-5 ovarian 99.3% | OVCAR-4 ovarian 79.6% | SK-OV-3 ovarian 103% | IGROV1 ovarian 92% | OVCAR-3 ovarian 101% | HS 578T breast 89.6% | NCI/ADR-RES ovarian 94.3%

Oc1[nH]c2ccccc2c1/C=c1/ccc2c(c1)N=C(c1ccc(C(F)(F)F)cc1)N=2
inactive: SK-MEL-2 melanoma 27.9% | EKVX NSCLC 51.1% | SN12C renal 63.7% | UO-31 renal 73.1% | TK-10 renal 75.5% | ACHN renal 58.7% | CAKI-1 renal 32.8% | A498 renal 35% | MOLT-4 leukemia 35.5% | SR leukemia 12.1% | RPMI-8226 leukemia 35.6% | OVCAR-8 ovarian 70.5% | OVCAR-5 ovarian 72.3% | OVCAR-4 ovarian 69.1% | SK-OV-3 ovarian 82.7% | IGROV1 ovarian 41.3% | OVCAR-3 ovarian 25.8% | HS 578T breast 49.1% | NCI/ADR-RES ovarian 69.1%
active: CCRF-CEM leukemia 8.28%

CC[C@H](Nc1nc(N)nc(N)c1Cl)c1nc2cccc(NCc3ccc(C(=O)NO)cc3)c2c(=O)n1-c1ccccc1
inactive: SK-MEL-2 melanoma 71.5% | EKVX NSCLC 42% | SN12C renal 10% | UO-31 renal 20.6% | CAKI-1 renal 39.6% | OVCAR-5 ovarian 21.9% | HS 578T breast 20.9% | NCI/ADR-RES ovarian 81.8%
active: TK-10 renal -1.39% | ACHN renal 3.82% | A498 renal -12.7% | CCRF-CEM leukemia 7.44% | MOLT-4 leukemia 0.294% | SR leukemia -5.94% | RPMI-8226 leukemia 3.83% | OVCAR-8 ovarian -29.1% | OVCAR-4 ovarian 5.36% | SK-OV-3 ovarian -14.4% | IGROV1 ovarian -46.6% | OVCAR-3 ovarian -22.1%

COc1ccc(-c2nn(-c3cccc(Cl)c3)cc2/C=C2\C(=N)N(c3ccccc3)N=C2N)cc1
active: UO-31 renal 6.27% | CAKI-1 renal -27.6% | MOLT-4 leukemia 6.35%
inactive: SK-MEL-2 melanoma 69.5% | EKVX NSCLC 48.8% | SN12C renal 45.9% | TK-10 renal 80.7% | ACHN renal 20.7% | A498 renal 75.3% | CCRF-CEM leukemia 12.3% | SR leukemia 17.9% | RPMI-8226 leukemia 47.3% | OVCAR-8 ovarian 42.3% | OVCAR-5 ovarian 39.8% | OVCAR-4 ovarian 71.6% | SK-OV-3 ovarian 91.3% | IGROV1 ovarian 27.9% | OVCAR-3 ovarian 38.8% | HS 578T breast 82.1% | NCI/ADR-RES ovarian 34.7%

COc1cc(C)cc2oc3oc(=O)c(-c4csc(-c5cc6ccccc6oc5=O)n4)cc3c(=O)c12
inactive: SK-MEL-2 melanoma 124% | EKVX NSCLC 107% | SN12C renal 102% | UO-31 renal 88.6% | TK-10 renal 121% | ACHN renal 104% | CAKI-1 renal 96.1% | A498 renal 107% | CCRF-CEM leukemia 105% | MOLT-4 leukemia 108% | SR leukemia 113% | RPMI-8226 leukemia 109% | OVCAR-8 ovarian 103% | OVCAR-5 ovarian 109% | OVCAR-4 ovarian 106% | SK-OV-3 ovarian 120% | IGROV1 ovarian 117% | OVCAR-3 ovarian 116% | HS 578T breast 120% | NCI/ADR-RES ovarian 105%
